Measured values published in PubChem BioAssay AID1159580 (chemical genetic matrix, 2015).
Where “and” joins values, the source holds several entries; their conditions need not be identical. Equal entries are not always repeated. In all, about 5,500 compounds went through this assay and about 2,000 (36%) were called active. Inconclusive results (about 18%) are left out. Cut-off read from the data, not from the text of the source: active = normalized growth mostly below about 0.91 (no sharp cut-off); inconclusive = no clear call, values can overlap the other calls; inactive = mostly above about 0.92. The list shows a part of the results.

Test: chemical genetic growth profiling, strain panel (AID 1159580);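 note: tested at 20 µM; growth read once vehicle control cultures reached saturation at 30 °C; 1 = growth at the plate median or of vehicle wells; lower values mean less growth of the strain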
Details: S. cerevisiae deletion strains, growth OD
[1] = locus YAL013W, strain DEP1, active compounds read low
[2] = locus YJR075W, strain HOC1, active compounds read low
[3] = locus YNL128W, strain TEP1, active compounds read low

Measured: normalized growth

Cc1[nH]ccc2c1[nH]c1cc(=O)ccc12
inactive: [1] 1.02 | locus YAL021C, strain ccr4, active compounds read low 0.989 | locus YAL026C, strain drs2, active compounds read low 1.01 | locus YAL030W, strain snc1, active compounds read low 0.995 | locus YBL061C, strain skt5, active compounds read low 0.993 | locus YBR009C, strain hhf1, active compounds read low 1.01 | locus YBR021W, strain FUR4, active compounds read low 1.03 | locus YBR023C, strain chs3, active compounds read low 1 | locus YBR171W, strain sec66, active compounds read low 0.999 | locus YBR229C, strain ROT2, active compounds read low 1.01 | locus YBR231C, strain swc5, active compounds read low 0.975 | locus YBR279W, strain paf1, active compounds read low 1.01 | locus YCL011C, strain gbp2, active compounds read low 1 | locus YCL016C, strain dcc1, active compounds read low 1 | locus YCL029C, strain bik1, active compounds read low 0.986 | locus YCL061C, strain MRC1, active compounds read low 1 | locus YCL069W, strain vba3, active compounds read low 0.995 | locus YCR088W, strain abp1, active compounds read low 0.998 | locus YDL005C, strain med2, active compounds read low 0.996 | locus YDL035C, strain GPR1, active compounds read low 1.03 | locus YDL040C, strain nat1, active compounds read low 0.993 | locus YDL074C, strain BRE1, active compounds read low 1.04 | locus YDL101C, strain DUN1, active compounds read low 1.01 | locus YDL185W, strain tfp1, active compounds read low 0.996 | locus YDL192W, strain arf1, active compounds read low 0.991 | locus YDR001C, strain nth1, active compounds read low 1.01 | locus YDR069C, strain doa4, active compounds read low 1.01 | locus YDR101C, strain arx1, active compounds read low 0.985 | locus YDR137W, strain rgp1, active compounds read low 1 | locus YDR150W, strain NUM1, active compounds read low 1 | locus YDR159W, strain sac3, active compounds read low 0.978 | locus YDR162C, strain NBP2, active compounds read low 1.03 | locus YDR195W, strain ref2 0.996 | locus YDR297W, strain sur2, active compounds read low 1 | locus YDR318W, strain mcm21, active compounds read low 0.993 | locus YDR334W, strain swr1, active compounds read low 1 | locus YDR335W, strain msn5, active compounds read low 0.995 | locus YDR388W, active compounds read low 0.988 | locus YDR392W, strain spt3, active compounds read low 0.96 | locus YDR502C, strain sam2, active compounds read low 0.992 | locus YEL003W, strain gim4, active compounds read low 0.997 | locus YEL037C, strain rad23, active compounds read low 0.993 | locus YEL061C, strain CIN8 (second series), active compounds read low 0.989 | locus YEL061C, strain CIN8, active compounds read low 1.01 | locus YER015W, strain faa2, active compounds read low 1 | locus YER016W, strain bim1, active compounds read low 0.997 | locus YER110C, active compounds read low 0.98 | locus YER111C, strain swi4, active compounds read low 0.989 | locus YER155C, strain BEM2 (second series), active compounds read low 0.973 | locus YER155C, strain BEM2, active compounds read low 1.02 | locus YER167W, strain BCK2, active compounds read low 1.03 | locus YFR010W, strain ubp6, active compounds read low 0.995 | locus YGL078C, strain dbp3, active compounds read low 0.992 | locus YGL086W, strain mad1, active compounds read low 1.01 | locus YGL167C, strain pmr1, active compounds read low 0.993 | locus YGL173C, strain kem1, active compounds read low 1 | locus YGL227W, strain vid30, active compounds read low 0.995 | locus YGL240W, strain doc1, active compounds read low 0.995 | locus YGL248W, strain PDE1, active compounds read low 1.02 | locus YGL253W, strain hxk2, active compounds read low 1 | locus YGR135W, strain pre9, active compounds read low 0.999 | locus YGR252W, strain gcn5, active compounds read low 1.01 | locus YHR013C, strain ard1, active compounds read low 1 | locus YHR027C, strain rpn1, active compounds read low 1 | locus YHR030C, strain SLT2, active compounds read low 1.01 and 0.992 | locus YHR079C, strain IRE1 (second series), active compounds read low 0.991 | locus YHR079C, strain IRE1, active compounds read low 0.989 | locus YHR094C, strain hxt1, active compounds read low 0.986 | locus YHR129C, strain ARP1, active compounds read low 1.03 | locus YHR142W, strain chs7, active compounds read low 1 | locus YHR200W, strain rpn10, active compounds read low 0.993 | locus YIL066C, strain RNR3, active compounds read low 1.04 | locus YIL073C, strain SPO22, active compounds read low 1.02 | locus YIL125W, strain kgd1, active compounds read low 0.993 | locus YIR030C, strain dcg1, active compounds read low 0.991 | locus YJL092W, strain hpr5, active compounds read low 0.999 | locus YJL095W, strain BCK1 (second series), active compounds read low 0.995 | locus YJL095W, strain BCK1, active compounds read low 1.01 and 1.02 | locus YJL115W, strain asf1, active compounds read low 0.994 | locus YJL129C, strain trk1, active compounds read low 1 | locus YJL134W, strain LCB3, active compounds read low 1 | locus YJL154C, strain vps35, active compounds read low 0.997 | locus YJL164C, strain tpk1, active compounds read low 0.996 | locus YJL166W, strain qcr8, active compounds read low 0.995 | locus YJL168C, strain set2, active compounds read low 0.986 | locus YJL187C, strain SWE1 (second series), active compounds read low 1.02 | locus YJL187C, strain SWE1, active compounds read low 0.996 | locus YJR043C, strain POL32, active compounds read low 1.04 | locus YJR066W, strain TOR1, active compounds read low 0.947 | [2] 1.02 | locus YKL009W, strain mrt4, active compounds read low 0.995 | locus YKL068W, active compounds read low 0.997 | locus YKL085W, strain MDH1 (second series), active compounds read low 1.01 | locus YKL085W, strain MDH1, active compounds read low 1.01 | locus YKL160W, strain elf1, active compounds read low 1 | locus YKL190W, strain CNB1, active compounds read low 0.987 | locus YKR001C, strain vps1, active compounds read low 0.987 | locus YKR026C, strain gcn3, active compounds read low 1 | locus YKR091W, strain srl3, active compounds read low 0.992 | locus YLL001W, strain dnm1, active compounds read low 0.994 | locus YLL026W, active compounds read low 1 | locus YLL041C, strain sdh2, active compounds read low 0.999 | locus YLR027C, strain aat2, active compounds read low 0.998 | locus YLR039C, strain RIC1, active compounds read low 1.06 | locus YLR058C, strain SHM2, active compounds read low 1.01 | locus YLR102C, strain apc9, active compounds read low 0.993 | locus YLR113W, strain HOG1, active compounds read low 1.02 | locus YLR221C, strain rsa3, active compounds read low 1.01 | locus YLR258W, strain gsy2, active compounds read low 0.995 | locus YLR262C, strain YPT6 (second series), active compounds read low 0.998 | locus YLR262C, strain YPT6, active compounds read low 1.09 | locus YLR268W, strain sec22, active compounds read low 0.984 | locus YLR320W, strain mms22, active compounds read low 0.999 | locus YLR330W, strain CHS5, active compounds read low 1 | locus YLR342W, strain FKS1 (second series), active compounds read low 1.03 | locus YLR342W, strain FKS1, active compounds read low 0.994 | locus YLR357W, strain rsc2, active compounds read low 0.99 | locus YLR370C, strain arc18, active compounds read low 1 | locus YLR371W, strain rom2, active compounds read low 0.983 | locus YLR384C, strain iki3, active compounds read low 0.999 | locus YLR418C, strain cdc73, active compounds read low 0.997 | locus YML016C, strain PPZ1, active compounds read low 1.01 | locus YML032C, strain rad52, active compounds read low 0.999 | locus YML120C, strain ndi1, active compounds read low 0.992 | locus YML124C, strain tub3, active compounds read low 1 | locus YMR058W, strain fet3, active compounds read low 1 | locus YMR078C, strain ctf18, active compounds read low 0.985 | locus YMR125W, strain sto1, active compounds read low 0.986 | locus YMR129W, active compounds read low 0.995 | locus YMR205C, strain PFK2, active compounds read low 0.983 | locus YMR223W, strain ubp8, active compounds read low 1.01 | locus YMR231W, strain pep5, active compounds read low 0.999 | locus YMR307W, strain GAS1, active compounds read low 1.09 | locus YNL067W, strain RPL9B, active compounds read low 1 | locus YNL071W, strain lat1, active compounds read low 1 | [3] 1.02 | locus YNL153C, strain GIM3, active compounds read low 1 | locus YNL183C, strain NPR1, active compounds read low 0.97 | locus YNL209W, strain ssb2, active compounds read low 1 | locus YNL233W, strain BNI4, active compounds read low 1.01 | locus YNL248C, strain rpa49, active compounds read low 0.995 | locus YNL250W, strain rad50, active compounds read low 1.01 | locus YNL271C, strain bni1, active compounds read low 0.988 | locus YNL298W, strain CLA4, active compounds read low 1.02 | locus YNL307C, strain MCK1, active compounds read low 0.988 | locus YNL322C, strain KRE1 (second series), active compounds read low 0.997 | locus YNR049C, strain mso1, active compounds read low 1 | locus YNR052C, strain pop2, active compounds read low 1 | locus YOL012C, strain htz1 0.948 | locus YOL147C, strain pex11, active compounds read low 0.986 | locus YOR001W, strain rrp6, active compounds read low 0.999 | locus YOR061W, strain CKA2, active compounds read low 1.01 | locus YOR069W, strain VPS5, active compounds read low 1.01 | locus YOR070C, strain gyp1, active compounds read low 0.998 | locus YOR080W, strain dia2, active compounds read low 0.996 | locus YOR083W, strain WHI5, active compounds read low 0.993 | locus YOR106W, strain vam3, active compounds read low 1 | locus YOR136W, strain idh2, active compounds read low 0.991 | locus YOR144C, strain elg1, active compounds read low 0.983 | locus YOR184W, strain ser1, active compounds read low 1 | locus YOR231W, strain MKK1, active compounds read low 1.01 | locus YOR265W, strain rbl2, active compounds read low 0.996 | locus YOR270C, strain vph1, active compounds read low 1.01 | locus YOR290C, strain snf2, active compounds read low 0.989 | locus YOR316C, strain cot1, active compounds read low 0.991 | locus YPL051W, strain arl3, active compounds read low 1 | locus YPL078C, strain atp4, active compounds read low 1.01 | locus YPL106C, strain sse1, active compounds read low 0.987 | locus YPL240C, strain hsp82, active compounds read low 0.99 | locus YPL256C, strain CLN2, active compounds read low 1.03 | locus YPR119W, strain clb2, active compounds read low 0.987 | locus YPR141C, strain kar3, active compounds read low 0.994 | locus YPR163C, strain tif3, active compounds read low 0.986 | locus YPR167C, strain met16, active compounds read low 0.996 | strain wtn01, active compounds read low 0.984

COc1cc(=O)n(C)c2c(OCC(O)C(C)(C)O)cccc12 (stereo unspecified)
inactive: [1] 1.03 | locus YAL040C, strain CLN3, active compounds read low 0.99 | locus YCL061C, strain MRC1 (second series), active compounds read low 1.01 | locus YDR363W, strain ESC2, active compounds read low 1.01 | locus YER002W, strain NOP16, active compounds read low 0.999 | [2] 1.01 | [3] 0.99 | locus YNL175C, strain NOP13, active compounds read low 1 | locus YNL197C, strain WHI3, active compounds read low 1.02 | locus YNL224C, strain SQS1, active compounds read low 1.01 | locus YOR083W, strain WHI5 (second series), active compounds read low 1.02
